In PubChem BioAssay (EPA / NIEHS):
Calls of active or inactive are those of the source. How the source made its calls: active means hit-call score of the fitted dose curve at least 0.9, where 1 is the maximum; inactive means score below 0.9.

Key:
[1] = BSK_CASM3C_SRB: Viability Assessment in the BioMAP Diversity Plus: CASM3C Assay (AID 2283050); conditions: primary human coronary artery smooth muscle cells;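 further: total protein by SRB staining as cytotoxicity measure in parallel cultures; cells exposed to compound for 24 h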
[2] = read-out: Thrombomodulin, THBD (gene 7056); assay: BSK_CASM3C_Thrombomodulin: BioMAP Diversity Plus: CASM3C Assay for Thrombomodulin Biomarker Activity (AID 2283051); conditions: primary human coronary artery smooth muscle cells; actives raise or lower the signal;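 further: thrombomodulin protein level measured by ELISA 24 h after dosing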
[3] = read-out: Tissue Factor, F3 (gene 2152); assay: BSK_CASM3C_TissueFactor: BioMAP Diversity Plus: CASM3C Assay for Tissue Factor Biomarker Activity (AID 2283052); conditions: primary human coronary artery smooth muscle cells; actives raise or lower the signal;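 further: cell surface tissue factor protein level read by ELISA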
[4] = read-out: Interferon-gamma inducible Protein 10 (IP10), CXCL10 (gene 3627); assay: BSK_hDFCGF_IP10: BioMAP Diversity Plus: hDFCGF Assay for Interferon-gamma inducible Protein 10 (IP10) Biomarker Activity (AID 2283053); conditions: primary human foreskin fibroblasts; actives raise or lower the signal
Procedure, shortened: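 Cells: human dermal foreskin fibroblasts. Exposure: 24 h post-dosing. Detection: IP-10 ELISA, with values expressed against DMSO controls and fitted in both directions.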

[5] = read-out: Urokinase-type plasminogen activator receptor (uPAR), PLAUR (gene 5329); assay: BSK_CASM3C_uPAR: BioMAP Diversity Plus: CASM3C Assay for Urokinase-type plasminogen activator receptor (uPAR) Biomarker Activity (AID 2283054); conditions: primary human coronary artery smooth muscle cells; actives raise or lower the signal;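 further: cell-surface uPAR protein level quantified by ELISA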
[6] = read-out: Vascular cell adhesion molecule 1 (VCAM1), VCAM1 (gene 7412); assay: BSK_CASM3C_VCAM1: BioMAP Diversity Plus: CASM3C Assay for Vascular cell adhesion molecule 1 (VCAM1) Biomarker Activity (AID 2283055); conditions: primary human coronary artery smooth muscle cells; actives raise or lower the signal;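 further: VCAM-1 protein level quantified by ELISA on the cells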
[7] = read-out: Collagen III, COL3A1 (gene 1281); assay: BSK_hDFCGF_CollagenIII: BioMAP Diversity Plus: hDFCGF Assay for Collagen III Biomarker Activity (AID 2283056); conditions: primary human foreskin fibroblasts; actives raise or lower the signal
Procedure, shortened: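 ELISA readout of Collagen III in human dermal (foreskin) fibroblasts, taken 24 h post-treatment. Gain or loss relative to DMSO vehicle fitted in both directions.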

[8] = read-out: Interleukin-8 (IL8), CXCL8 (gene 3576); assay: BSK_hDFCGF_IL8: BioMAP Diversity Plus: hDFCGF Assay for Interleukin-8 (IL8) Biomarker Activity (AID 2283058); conditions: primary human foreskin fibroblasts; actives raise or lower the signal
Procedure, shortened: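 IL-8 levels read by ELISA at 24 hours after dosing human skin fibroblast cultures. Parallel SRB staining assessed overt cytotoxicity, and gain or loss of signal was fitted against DMSO control.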

[9] = BSK_hDFCGF_Proliferation: Cell Proliferation Assessment in the BioMAP Diversity Plus: hDFCGF Assay (AID 2283059); conditions: primary human foreskin fibroblasts;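 further: curves fitted for both rise and fall of signal versus DMSO baseline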
Procedure, shortened: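 Steps: dose primary human dermal fibroblasts (foreskin); […] fix in 10% TCA; stain with 0.1% SRB; read 560 nm; fit gain or loss of signal against DMSO.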

[10] = read-out: Macrophage colony-stimulating factor (MCSF), CSF1 (gene 1435); assay: BSK_hDFCGF_MCSF: BioMAP Diversity Plus: hDFCGF Assay for Macrophage colony-stimulating factor (MCSF) Biomarker Activity (AID 2283060); conditions: primary human foreskin fibroblasts; actives raise or lower the signal
Procedure, shortened: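 M-CSF levels read by ELISA at 24 h post-dosing in human skin fibroblasts. Parallel cultures stained with SRB assessed cytotoxicity at the same time point; response fitted in both directions against the DMSO baseline.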

[11] = BSK_hDFCGF_SRB: Viability Assessment in the BioMAP Diversity Plus: hDFCGF Assay (AID 2283061); conditions: primary human foreskin fibroblasts;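 further: cells exposed to compound for 24 h before the read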
Procedure, shortened: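 Viability was read as total protein: after 10% TCA fixation, wells were stained with 0.1% sulforhodamine B and read at 560 nm. Primary human foreskin fibroblasts were dosed for 24 h, with bidirectional fitting versus DMSO.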

[12] = read-out: TIMP metallopeptidase inhibitor 1 (TIMP1), TIMP1 (gene 7076); assay: BSK_hDFCGF_TIMP1: BioMAP Diversity Plus: hDFCGF Assay for TIMP metallopeptidase inhibitor 1 (TIMP1) Biomarker Activity (AID 2283062); conditions: primary human foreskin fibroblasts; actives raise or lower the signal
Procedure, shortened: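 TIMP-1 measured by ELISA 24 h after chemical dosing of primary human skin fibroblasts, with gain or loss fitted relative to DMSO. Parallel SRB staining (560 nm) monitored overt cytotoxicity.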

[13] = read-out: Monokine induced gamma interferon (MIG), CXCL9 (gene 4283); assay: BSK_hDFCGF_MIG: BioMAP Diversity Plus: hDFCGF Assay for Monokine induced gamma interferon (MIG) Biomarker Activity (AID 2283063); conditions: primary human foreskin fibroblasts; actives raise or lower the signal
Procedure, shortened: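 Human primary foreskin fibroblasts in the hDFCGF system, exposed to test chemical for 24 h; MIG measured by ELISA. Bidirectional curve fitting against DMSO negative control as activity baseline.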

[14] = read-out: Matrix Metallopeptidase 1 (MMP1), MMP1 (gene 4312); assay: BSK_hDFCGF_MMP1: BioMAP Diversity Plus: hDFCGF Assay for Matrix Metallopeptidase 1 (MMP1) Biomarker Activity (AID 2283064); conditions: primary human foreskin fibroblasts; actives raise or lower the signal
Procedure, shortened: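 ELISA read-out of MMP1 from human foreskin fibroblasts (primary skin cells), 24 h post-dose. Gain or loss of signal was fitted bidirectionally versus DMSO negative control; cytotoxicity was checked by SRB in parallel cultures.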

[15] = read-out: Vascular cell adhesion molecule 1 (VCAM1), VCAM1 (gene 7412); assay: BSK_hDFCGF_VCAM1: BioMAP Diversity Plus: hDFCGF Assay for Vascular cell adhesion molecule 1 (VCAM1) Biomarker Activity (AID 2283065); conditions: primary human foreskin fibroblasts; actives raise or lower the signal;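 on AC50: VCAM-1 protein level quantified by ELISA after 24 h chemical exposure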
Procedure, shortened: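 ELISA readout of VCAM-1 on human dermal fibroblast primary cultures, 24 h after chemical exposure. Gain or loss of signal fitted in both directions against DMSO baseline.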

[16] = read-out: Plasminogen activator inhibitor-1 (PAI1), SERPINE1 (gene 5054); assay: BSK_hDFCGF_PAI1: BioMAP Diversity Plus: hDFCGF Assay for Plasminogen activator inhibitor-1 (PAI1) Biomarker Activity (AID 2283066); conditions: primary human foreskin fibroblasts; actives raise or lower the signal
Procedure, shortened: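 Fibroblasts from human foreskin were treated with test chemical. After 24 h, PAI-1 was measured by ELISA. Activity was fitted in both directions relative to DMSO.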

[17] = read-out: Intercellular Adhesion Molecule 1 (ICAM1), ICAM1 (gene 3383); assay: BSK_KF3CT_ICAM1: BioMAP Diversity Plus: KF3CT Assay for Intercellular Adhesion Molecule 1 (ICAM1) Biomarker Activity (AID 2283067); conditions: primary human keratinocytes with fibroblasts; actives raise or lower the signal
Procedure, shortened: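 Cell-surface ICAM-1 was measured by ELISA 24 h after dosing primary human skin keratinocytes co-cultured with fibroblasts. Parallel SRB staining tracked overt cytotoxicity. Gain or loss of signal was fitted relative to DMSO.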

[18] = read-out: Interferon-gamma inducible Protein 10 (IP10), CXCL10 (gene 3627); assay: BSK_KF3CT_IP10: BioMAP Diversity Plus: KF3CT Assay for Interferon-gamma inducible Protein 10 (IP10) Biomarker Activity (AID 2283068); conditions: primary human keratinocytes with fibroblasts; actives raise or lower the signal
Procedure, shortened: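 KF3CT co-culture (keratinocytes + foreskin fibroblasts), 24 h compound, IP-10 by ELISA; bidirectional fit vs DMSO baseline.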

[19] = BSK_KF3CT_SRB: Viability Assessment in the BioMAP Diversity Plus: KF3CT Assay (AID 2283069); conditions: primary human keratinocytes with fibroblasts;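 further: total protein by sulforhodamine B staining as a cytotoxicity measure; read 24 h after compound addition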
Procedure, shortened: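 SRB read-out at 560 nm (0.1% stain, TCA-fixed cells) gauges overt cytotoxicity in a human skin keratinocyte–fibroblast co-culture 24 h post-dosing. Signal change was fitted bidirectionally relative to DMSO control.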

[20] = read-out: Epidermal growth factor receptor (EGFR), EGFR (gene 1956); assay: BSK_hDFCGF_EGFR: BioMAP Diversity Plus: hDFCGF Assay for Epidermal growth factor receptor (EGFR) Biomarker Activity (AID 2283057); conditions: primary human foreskin fibroblasts; actives raise or lower the signal
Procedure, shortened: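 Dosing human primary skin fibroblasts, then measuring surface EGFR by ELISA at 24 h, gives the endpoint; gains and losses relative to DMSO were fitted in both directions.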

Measured: AC50

CCCC(CCC)C(=O)O
not listed: [20]
inactive: all other assays above

CC(C)c1nnc2ccc(-c3ocnc3-c3cc(F)ccc3F)cn12
active: [4] 0.628 µM | [6] 0.354 µM | [9] 5.62 µM | [14] 0.385 µM | [15] 0.148 µM
not listed: [18]
inactive: all other assays above

C=CN1CCCC1=O
not listed: [20]
inactive: all other assays above

NNC(=O)c1ccncc1
not listed: [14] | [20]
inactive: all other assays above

CCCCC(CC)C(=O)OCCOCCOCCOC(=O)C(CC)CCCC (stereo not drawn)
active: [2] 20 µM | [7] 20 µM | [9] 11 µM | [10] 10.7 µM
not listed: [18] | [20]
inactive: all other assays above

Cc1nc(-c2ccccn2)ncc1C(=O)Nn1cc(C)c2cc(F)ccc21
active: [2] 20 µM
not listed: [18] | [20]
inactive: all other assays above

c1ccc(C(O[C@@H]2CCCN(CCc3ccc4c(c3)OCO4)C2)c2ccccc2)cc1
active: [4] 26 µM | [7] 5.39 µM | [10] 20 µM | [11] 29 µM | [15] 8.8 µM | [16] 20 µM
not listed: [9] | [20]
inactive: all other assays above

CCCCN1C(=O)[C@@H]([C@H](O)C2CCCCC2)NC(=O)C12CCN(Cc1ccc(Oc3ccc(C(=O)O)cc3)cc1)CC2
active: [4] 31.2 µM | [9] 20 µM | [11] 20 µM | [14] 7.18 µM | [15] 31 µM
not listed: [7]
inactive: all other assays above

OC(Cn1cncn1)(Cn1cncn1)c1ccc(F)cc1F
not listed: [18] | [20]
inactive: all other assays above

CCCCCCCC1CCC(=O)O1 (stereo not drawn)
not listed: [20]
inactive: all other assays above

CCCCCOC(C)=O
not listed: [18] | [20]
inactive: all other assays above

OCc1ccccc1
not listed: [18] | [20]
inactive: all other assays above

S=P(N1CC1)(N1CC1)N1CC1
active: [9] 18.2 µM
not listed: [18] | [20]
inactive: all other assays above

CCc1ccc(O)c(C(C)(C)C)c1
inactive: [1] | [2] | [3] | [5] | [6]
active: [4] 35.2 µM | [7] 20 µM | [8] 36.3 µM | [9] 34.5 µM | [10] 27.4 µM | [11] 36.2 µM | [12] 31.1 µM | [13] 32.6 µM | [14] 31.8 µM | [15] 30.4 µM | [16] 28.1 µM | [17] 31.2 µM | [18] 36.8 µM | [19] 35.7 µM

NC(=O)NN=Cc1ccc([N+](=O)[O-])o1
active: [9] 27.8 µM
not listed: [18] | [20]
inactive: all other assays above

OCCOCCOCCO
not listed: [18] | [20]
inactive: all other assays above

NC(=O)N(O)[C@@H]1COc2cc(OCc3ccccc3)ccc21
active: [6] 10.2 µM
not listed: [20]
inactive: all other assays above

c1ccc2ncccc2c1
not listed: [18] | [20]
inactive: all other assays above

OCC(CO)(CO)CO
not listed: [18] | [20]
inactive: all other assays above

NC(N)=O
not listed: [10] | [18] | [20]
inactive: all other assays above

OCCC(F)(F)C(F)(F)C(F)(F)C(F)(F)F
not listed: [20]
inactive: all other assays above

CC(=O)c1ccccc1
not listed: [18] | [20]
inactive: all other assays above

FC(F)C(F)(F)COCC1CO1 (stereo not drawn)
not listed: [18] | [20]
inactive: all other assays above

CCCc1ccccc1
not listed: [20]
inactive: all other assays above

O=C1CN(N=Cc2ccc([N+](=O)[O-])o2)C(=O)N1
active: [9] 30.6 µM
not listed: [20]
inactive: all other assays above

O=C(O)c1ccc2c(c1)nc(C(=O)NC1CCN(C3CC3)CC1)n2Cc1cc(-c2ccc(Cl)s2)on1
not listed: [18] | [20]
inactive: all other assays above

O=C(Cl)C(F)(F)C(F)(F)C(F)(F)C(=O)Cl
not listed: [18] | [20]
inactive: all other assays above

NC(=O)N1c2ccccc2C=Cc2ccccc21
not listed: [18] | [20]
inactive: all other assays above
